Active and inactive are the calls of the source. Calls follow the shape of the dose curve; as a rule, active = well fitted activation curve with a large enough effect in the repeat runs; inconclusive = weak or mixed curves; inactive = flat fitted curve, though single readings scatter.
Molecular target: KiSS-1 receptor (Homo sapiens) (UniProt Q969F8)
Assay: Human kisspeptin (KISS1R) small molecule agonists, calcium flux assay in KISS1R-HEK293 cells (AID 1920064)
Details: KISS1R-HEK293, calcium flux fluorescence, agonist; series mostly up to 76.8 µM
From the text: National Center for Advancing Translational Sciences [NCATS]
Division of Preclinical Innovation [DPI]
U.S. Environmental Protection Agency [EPA]
National Institutes of Environmental Health Sciences [NIEHS]
National Toxicology Program [NTP]
U.S. Food and Drug Administration [FDA]
Kisspeptin and its receptor KISS1R play key roles in mammalian reproduction due to their involvement in the onset of puberty and control of the hypothalamic-pituitary-gonadal axis such as regulates GnRH release from the hypothalamus. The kisspeptin/KISS1R system also plays a direct role in peripheral organs (including the ovary, testis, uterus, and placenta) and is implicated in reproductive diseases such as miscarriage and polycystic ovary syndrome (PCOS). Abnormal KISS1R activity is associated with abnormal puberty, infertility, endometriosis, and hormone-dependent tumors. The KISS1 receptor (KISS1R, also called GPR54), a G-protein-coupled receptor (GPCR), acts (through phospholipase C) to increase intracellular inositol trisphosphate and then release intracellular calcium stores. Cell-based KISS1R-HEK293 assay is using HEK293 cells that have been genetically engineered to express the human KISS1R, which activity can be measured by calcium signaling. A compound/drug can activate (agonist) KISS1R that can be monitored by levels of intracellular calcium.
KISS1R-HEK293 cells developed by Codex Corp contain human KISS1R gene, which was stably integrated into HEK 293 cells. The compound activation can be detected by fluorescence intensity via calcium flux assay. This cell line has been used to screen the Tox21 10K compound library to identify agonists of KISS1R.
KISS1R-Hek293 cells were dispensed at 1500 cells/4uL/well in 1536-well black wall/clear bottom plates using a multidrop dispenser. After the assay plates were incubated at a 37 C/5% CO2 incubator for 18 hours, 4 microL of Calcium Dye Solution was added to each well. The plates were incubated at 37 C for 1 hour. And then 23 nL of compounds dissolved in DMSO, positive controls, or DMSO only was transferred to the assay plate by a pin tool station. The fluorescence intensity in the plates was measured using FDSS 7000EX kinetic plate reader with a filter set of Ex/Em=480/540 for 3 min at 1 sec intervals. Each test compound was measured at 15 concentrations and in triplicates.

KiSS-1 receptor (Homo sapiens), sequence (Q969F8 whole entry, looked up): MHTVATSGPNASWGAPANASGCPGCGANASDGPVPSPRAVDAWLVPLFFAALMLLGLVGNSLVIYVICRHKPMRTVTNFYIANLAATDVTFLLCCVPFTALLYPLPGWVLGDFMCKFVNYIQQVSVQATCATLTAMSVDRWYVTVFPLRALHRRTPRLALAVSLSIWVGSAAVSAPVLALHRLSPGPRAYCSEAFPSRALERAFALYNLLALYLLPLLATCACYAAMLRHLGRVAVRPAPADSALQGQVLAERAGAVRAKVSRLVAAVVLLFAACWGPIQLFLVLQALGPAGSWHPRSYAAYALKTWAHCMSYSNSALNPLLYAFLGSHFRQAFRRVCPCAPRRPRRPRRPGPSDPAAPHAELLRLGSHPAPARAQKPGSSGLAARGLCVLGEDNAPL

Row | Compound | outcome
1 | C=C(C)C(=O)OCC(C)(C)COC(=O)C(=C)C | inactive
2 | CCOC(=O)Cc1cccc2ccccc12 | inactive
3 | CC(NC(CCc1ccccc1)C(=O)O)C(=O)N1C(=O)N(C)CC1C(=O)O (stereo not given) | inactive
4 | CCOc1cc([N+](=O)[O-])c(OCC)cc1N1CCOCC1 | inactive
5 | CSSc1ccoc1C | inactive
6 | CNC(=O)CN(CCN(CCN(CC(=O)[O-])CC(=O)NC)CC(=O)[O-])CC(=O)[O-].O.[Gd+3] | inactive
7 | O=C(O)C1CCC1 | inactive
8 | Cc1c(C)n(CCN(C)C)c2ccc(C(=O)OCCN(C)C)cc12 | inactive
9 | c1ccc(CNCCNCc2ccccc2)cc1 | inactive
10 | COc1ccc2c(c1)C(=O)N(CCc1ccc(S(=O)(=O)NC(=O)NC3CCCCC3)cc1)C(=O)C2(C)C | inactive
11 | Cc1ccnc2ccccc12 | inactive
12 | COc1ccc(OC)c(N=Nc2c(O)ccc3ccccc23)c1 | inactive
13 | O=C(O)c1cccc(-c2noc(-c3ccccc3F)n2)c1 | inactive
14 | CC(C)C/C=C(\C=O)c1ccccc1 | inactive
15 | Cc1c(Cn2ccnc2)c2ccccc2n1CCC(=O)O | inactive
16 | CCNC(=O)C1CC(C)CCC1C(C)C (stereo not given) | inactive
17 | S=C1NC=NC2N=CNC12 (stereo not given) | inactive
18 | CCOC(=O)CC1(C)OCC(C)O1 (stereo not given) | inactive
19 | O=C(CCBr)N1CCN(C(=O)CCBr)CC1 | inactive
20 | NC(=O)c1ccccc1[N+](=O)[O-] | inactive

Row | Compound | outcome
21 | CN(C)CCOC1=Cc2ccccc2Sc2ccc(Cl)cc21 | inactive
22 | CCCCS | inactive
23 | CCCCCN=C(N)N/N=C/c1c[nH]c2ccc(OC)cc12 | inactive
24 | Nc1c(CC(=O)O)cccc1C(=O)c1ccc(Br)cc1 | inactive
25 | CC(C)SCc1ccco1 | inactive
26 | O=C1c2ccccc2C(=O)C1c1ccccc1 | inactive
27 | CC(N)CCCC(C)(C)O (stereo not given) | inactive
28 | CCN(CC)CCNC(=O)COc1ccc(Cl)cc1 | inactive
29 | CN(C)Cc1ccccc1 | inactive
30 | CCCCCCCCCCCc1ccccc1 | inactive
31 | O=[N+]([O-])c1cccc(I)c1 | inactive
32 | O=c1c(O)c(-c2ccc(O)cc2O)oc2cc(O)cc(O)c12 | inactive
33 | Cc1ncc(CO)c(C=O)c1O | inactive
34 | OCCCO | inactive
35 | CCCCCCCCCCCCOC(=O)c1ccc(O)cc1 | inactive
36 | COc1ccc2nc(SCc3ncc(C)c(OC)c3C)[nH]c2c1 | inactive
37 | Nc1ccc2cc(S(=O)(=O)O)ccc2c1 | inactive
38 | CCCCCC(C)N (stereo not given) | inactive
39 | CC[N+](CC)(CC)Cc1ccccc1 | inactive
40 | N#CC1(N)CCCCC1 | inactive

— PubChem BioAssay (Tox21)
